Consider 36 sequences from the OligoGym collection.
Further: reference of the scale not given here.

The target in one assay is SRSF6. The assay is described as follows: pooled miR-30 sensor sort-seq; sequence = guide strand. The note with it: shRNA.
TACTTCGTGACCGTCTTCTAGA: the sensor-assay potency score (higher = more potent) is -0.126. Same read-out and setting: in the case of TTGAAGTAGCTCTTTTTGGTGG it was -0.375; in that of ATTTTTGAGGTCTACTTCGAGG, -1.54. Same read-out and setting: the value for TTGAGCGAGATCTAGAACGGGA was 0.0866. Still for that read-out and setting: in the case of TTTGAGGTCTACTTCGAGGAGG it was -0.608. TAGATCTGCTTCGAGAATGTGA came in with a sensor-assay potency score (higher = more potent) of -0.00685. Same read-out and setting: in the case of TTGATCGAGAACGTGATCGACC it was -0.727; in that of TTAGATTTGCTCTTTGATCTAG, 0.289; in that of TTGATCTAGATTTCCTGCCTTT, 0.199. Same read-out and setting: in the case of TTGATCTTGACTTTGAGCGAGA it was -0.415; in that of TAGATTTGCTCTTTGATCTAGA, 0.174.

TTGACTTTGAGCGAGATCTAGA showed a sensor-assay potency score (higher = more potent) of -0.299.

In the next assay the target is SRSF7. The description is as above. The note with it: shRNA.
Consider TGCATCTCTAGGATCTTCGAAT, for which the sensor-assay potency score (higher = more potent) was -1.39.

For TTACCAACATACACCTTGGTTT, the sensor-assay potency score (higher = more potent) was -0.665. Still for that read-out and setting: in the case of TTTCTCGCAATCCATACAGTTC it was -1; in that of TTCTGAGTGAAGCTGATCTTGA, -0.735. The same measure, in the same setting: in the case of TAGATCTTGATCGTCGAGGAGA it was -0.545. The same measure, in the same setting: in the case of TTGATCTTGACCTCGACGGGGA it was 0.107; in that of TAAAGGACCATAATAACTGAAA, -1.16; in that of TTGATCGTCGAGGAGATGCTGA, -0.317. TAGATCTTCTGAGTGAAGCTGA gave a sensor-assay potency score (higher = more potent) of 0.474. The same measure, in the same setting: the value for TTTCTAACTCTCCTTTGCCAGC was -1.58; that for TATCAAAACGTGATCTCCGAGG was -0.606.

Sequence TAGACCTGGATCTTGATCTTGA returned a sensor-assay potency score (higher = more potent) of -0.00181.

Another assay concerns the target SS18. The assay is described as above. The note with it: shRNA.
Turning to TAGAATCTGCTATTGTAGCAAG, the sensor-assay potency score (higher = more potent) was -0.645. Still for that read-out and setting: in the case of TTTCAGTCTGTAACAGTCCATT it was -0.917.

Sequence TTGTGTGCAACATCTGCTGATA came in with a sensor-assay potency score (higher = more potent) of -0.703. Consider ATTGTCATCCAACATCTTCTGA, for which the sensor-assay potency score (higher = more potent) is -0.704.

Sequence TTGTCATCCAACATCTTCTGAA gave a sensor-assay potency score (higher = more potent) of -0.31. Same read-out and setting: in the case of TTATACACTGAATAAGATGGTT it was -0.124. In turn, TTTGTGTGCAACATCTGCTGAT showed a sensor-assay potency score (higher = more potent) of 0.199. In turn, TTGTCATCTGATTCTGTACTGG had a sensor-assay potency score (higher = more potent) of -0.29. Same read-out and setting: in the case of TATTGTAGCAAGGTATACCAAG it was -0.903. Turning to TTGGTTAACTTGACCCATCATT, the sensor-assay potency score (higher = more potent) was -0.57. Take TTTATCTTTATAGCACACCATT: the sensor-assay potency score (higher = more potent) was -1.15. Same read-out and setting: in the case of TATTGTATTGCTGAGAAGGAGG it was -1.18.
